Screening data (PubChem BioAssay)
Compounds with a hit are over-represented: about 2.9% of the library has one in this group of screens.
PLCb3 inh: inhibitors of human phospholipase C beta3; Q01970; Purified PLC-beta3, fluorogenic substrate, fluorescence; inhibition, % at 12.2 µM; 0.18% of 370,000 active; in the data active means inhibition above about 11%
ADAM10 inh: inhibitors of human ADAM10; recombinant ADAM10, EDANS/DABCYL FRET peptide cleavage, 3 h; inhibition, % at 7 µM; 0.62% of 370,000 active;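 active means inhibition above a per-campaign cutoff equal to the mean of compounds falling between control-based bounds plus 3 SD, cut at about 20% in these data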
KLK7 zymogen act: activators of human kallikrein-7 zymogen; P49862; purified proKLK7, EDANS-DABCYL substrate fluorescence; 100% is mature enzyme control, 0% vehicle; activation, % at 7 µM; 0.9% of 370,000 active; AID 652039;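 active means activation above the mean of all tested compounds plus 3 SD, computed per campaign excluding outliers beyond control limits, cut at about 13% in these data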
ADAM17 inh: ADAM17 inhibition, QFRET primary screen; AID 720648; P78536; 0.83% of 370,000 active; recombinant ADAM17, EDANS/DABCYL FRET peptide cleavage; inhibition, % at 6.95 µM;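 active means inhibition above the mean of compounds lying between control limits plus 3 SD, set per campaign, cut at about 8.5% in these data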
PLCg1 inh: inhibitors of human phospholipase C gamma1; P19174; purified PLC-gamma1, fluorogenic substrate, fluorescence; inhibition, % at 12.2 µM; 0.84% of 370,000 active; in the data active means inhibition above about 9.5%
Target sequence (P19174 whole entry, looked up): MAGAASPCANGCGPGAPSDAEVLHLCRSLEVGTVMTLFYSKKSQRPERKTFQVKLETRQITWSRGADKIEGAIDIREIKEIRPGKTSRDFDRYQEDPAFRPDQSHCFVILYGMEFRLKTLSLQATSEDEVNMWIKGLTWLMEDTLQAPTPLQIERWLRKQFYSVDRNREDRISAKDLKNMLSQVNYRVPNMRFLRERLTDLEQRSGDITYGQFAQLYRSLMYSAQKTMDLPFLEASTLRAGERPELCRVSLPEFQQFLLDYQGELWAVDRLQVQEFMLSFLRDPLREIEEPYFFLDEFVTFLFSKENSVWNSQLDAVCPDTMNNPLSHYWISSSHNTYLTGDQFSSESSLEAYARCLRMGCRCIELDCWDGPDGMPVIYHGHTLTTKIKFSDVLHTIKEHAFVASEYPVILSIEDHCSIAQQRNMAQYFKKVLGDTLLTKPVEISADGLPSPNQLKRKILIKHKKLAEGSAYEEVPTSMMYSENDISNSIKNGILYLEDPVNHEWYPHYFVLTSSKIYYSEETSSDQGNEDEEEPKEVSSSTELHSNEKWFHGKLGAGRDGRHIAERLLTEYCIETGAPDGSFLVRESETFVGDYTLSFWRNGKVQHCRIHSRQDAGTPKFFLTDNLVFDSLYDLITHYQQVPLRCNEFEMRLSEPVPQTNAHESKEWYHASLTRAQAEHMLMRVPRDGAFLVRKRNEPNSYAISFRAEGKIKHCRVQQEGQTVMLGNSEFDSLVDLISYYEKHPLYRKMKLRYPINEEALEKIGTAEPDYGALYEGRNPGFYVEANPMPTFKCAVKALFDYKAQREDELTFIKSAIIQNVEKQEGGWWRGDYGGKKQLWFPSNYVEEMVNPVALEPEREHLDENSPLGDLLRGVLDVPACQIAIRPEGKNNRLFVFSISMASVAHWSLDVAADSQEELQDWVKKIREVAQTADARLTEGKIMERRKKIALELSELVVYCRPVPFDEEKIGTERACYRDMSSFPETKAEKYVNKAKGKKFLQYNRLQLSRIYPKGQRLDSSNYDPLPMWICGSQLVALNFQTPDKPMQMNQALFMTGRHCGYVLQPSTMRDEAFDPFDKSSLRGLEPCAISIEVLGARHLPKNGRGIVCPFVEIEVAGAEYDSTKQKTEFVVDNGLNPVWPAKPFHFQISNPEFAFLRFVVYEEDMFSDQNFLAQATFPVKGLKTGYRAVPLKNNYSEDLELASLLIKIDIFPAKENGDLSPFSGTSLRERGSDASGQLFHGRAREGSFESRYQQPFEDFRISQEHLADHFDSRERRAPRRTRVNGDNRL
KLK7 act conf: confirmation of human kallikrein-7 zymogen activators | AID 686949 | 68% of 3,200 active | purified proKLK7, EDANS-DABCYL substrate fluorescence; scaled: vehicle 0, mature enzyme 100 | activation, % at 7 µM | shares compounds with KLK7 zymogen act;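 active means activation, as change over the incubation, above the mean of all tested compounds plus 3 SD, cut at about 13% in these data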
EDANS-DABCYL int: optically interferes with EDANS-DABCYL signal, flagging KLK7 hits; AID 686952; shares compounds with KLK7 zymogen act; EDANS-DABCYL substrate fluorescence interference, no enzyme, 4 h; solvent 0%, active enzyme control 100%; 80% of 3,200 active; activation, % at 7 µM;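 active means activation above the all-compound mean plus 3 SD, ignoring values outside control-based bounds, cut at about 4.8% in these data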;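 further: value is the 4 h activation minus the activation read at time zero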
K7 EDANS ctr: EDANS fluorescence interference in dose response, no enzyme. 20% of 250 active. EDANS-DABCYL peptide fluorescence interference. EC50, µM. shares compounds with KLK7 zymogen act;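 active means compounds that raise the fluorescence signal in this interference counterscreen, with EC50 at or below 10 µM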;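 further: intact quenched peptide substrate alone read at 355 nm excitation and 520 nm emission; signal is fluorescence gain from T0 to T4 after four hours at room temperature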
Hits are given with their value; i = inactive; nt = not tested or not shown.

SMILES	PLCb3 inh	ADAM10 inh	KLK7 zymogen act	ADAM17 inh	PLCg1 inh	KLK7 act conf	EDANS-DABCYL int	others
COc1cccc(C(=O)Nc2ccc(S(=O)(=O)N3CCN(C)CC3)cc2)c1	i	i	i	i	i	nt	nt
CCCc1cc(=O)oc2c(CN3CCOCC3)c(O)ccc12	i	i	75.5	i	i	71.6	63.1
COc1ccc(-c2c(C)oc3c(CN4CCN(C)CC4)c(O)ccc3c2=O)cc1	i	i	59	i	i	40	50
C[C@H](CO)N1C[C@H](C)[C@H](CN(C)S(=O)(=O)c2cccc(F)c2)OCc2ccccc2-c2c(n(C)c3ccccc23)C1=O	i	i	i	i	i	nt	nt
Cc1cc(OC(F)F)ccc1NC(=S)NC1CCCC1	i	i	i	i	i	nt	nt
COc1ccc(S(=O)(=O)NCCc2cn3nc(C)c(C)nc3n2)cc1C	i	i	33	i	i	37	45
COc1cccc(CN(C)C(=O)Nc2cccc(C(F)(F)F)c2)c1OC	i	i	i	i	i	nt	nt
CC1(c2ccccc2)NC(=O)N(NC(=O)COC(=O)c2cc(Br)ccc2O)C1=O (stereo not given)	i	i	28	i	i	34	38
COc1ccccc1N=c1oc2cc(O)ccc2cc1C(=O)NCC1CCCO1 (stereo not given)	i	i	74	i	i	21	22
CNC(=S)NNC(=O)c1cccs1	i	i	13.3	i	i	14.4	13.0
O=S(=O)(NCc1cccs1)c1ccc(Br)cc1	i	i	i	i	i	nt	nt
Cc1nn2c(=O)cc(COC(=O)c3c(F)cccc3Cl)nc2s1	i	i	i	i	i	nt	nt
O=C1c2ccccc2NC(c2ccccn2)N1c1ccccc1F (stereo not given)	i	i	18	i	i	22	22
COc1ccc(NC(=O)COc2ccc(/C=N/NC(=O)c3cccnc3)cc2OC)cc1	i	i	20	i	i	i	i
Cc1ccc(-c2cn(-c3ccccc3F)c(=S)[nH]2)cc1	i	i	i	i	i	nt	nt
COc1ccc(OC)c(/C=N/NC(=O)c2cnccn2)c1	i	i	26	i	i	36	39
O=C(Nc1ccc(NC(=O)c2cccs2)cc1)c1cccs1	i	i	13.9	i	i	29.8	21.8	K7 EDANS ctr=i
S=c1[nH]nc(-c2cc3c(s2)-c2ccccc2CC3)o1	i	i	39	i	i	70	70
COc1cccc(-c2csc(N3CCN(CC(=O)NNC(=O)c4ccc(Br)cc4)CC3)n2)c1	i	i	i	i	i	nt	nt
Cc1cccnc1NC(=O)c1cccc(S(=O)(=O)N2CCCC2)c1	i	i	i	i	i	nt	nt
Cc1cccc(C)c1NC(=O)CN(C)C(=O)c1cc(S(=O)(=O)N2CCOCC2)ccc1N1CCCC1	i	i	i	i	i	nt	nt
O=C1CCCC2=C1C(c1ccc(O)cc1)c1c(ccc3ccccc13)N2 (stereo not given)	i	i	20	i	i	i	i
COc1ccc(NC(=O)/C(C#N)=C\c2ccc(-c3cc(C(=O)O)ccc3C)o2)cc1	i	i	i	i	i	nt	nt
CC(=O)Nc1ccc(S(=O)(=O)N2CCN(C(=O)c3ccco3)CC2)cc1	i	i	i	i	i	nt	nt
Cc1ccccc1-c1cnc(C(O)c2ccc(C(C)(C)C)cc2)[nH]1 (stereo not given)	i	i	i	i	i	nt	nt
SMILES	PLCb3 inh	ADAM10 inh	KLK7 zymogen act	ADAM17 inh	PLCg1 inh	KLK7 act conf	EDANS-DABCYL int	others
c1ccc2nc3c(nc2c1)OCC1CCCCN31 (stereo not given)	i	i	16	i	i	18	28
COc1ccc(C2=Nc3ccccc3N(C(=O)Cc3cc(OC)cc(OC)c3)C2C(=O)NC(C)C)cc1 (stereo not given)	i	i	i	i	i	nt	nt
COc1ccc(-c2csc(C(C)(O)c3cccc(F)c3)n2)cc1 (stereo not given)	i	i	i	i	i	nt	nt
CCCn1c(/C=C/c2cc[n+](C)cc2)nc2ccccc21	i	i	50	i	i	61	72
CCCCC(C(=O)O)C(C)CC(=O)Nc1nncs1 (stereo not given)	i	i	i	i	i	nt	nt
CCCCc1cc(=O)oc2c(CN(C)C)c(O)ccc12	i	i	54.6	i	i	62.6	66.4
N#Cc1ccc(-c2nc3ccccc3nc2-c2ccccc2)cc1C#N	i	i	i	i	i	nt	nt
O=C(COC(=O)c1cc(Br)ccc1O)NNC(=O)c1ccc([N+](=O)[O-])cc1	i	i	26	i	i	40	38
CCOC(=O)C(C)Sc1ncnc2c1nnn2-c1ccc(F)cc1 (stereo not given)	i	i	i	i	i	nt	nt
CNc1ccc(/C=C\CCCO)cn1	i	i	16	i	i	15	18
COC(=O)c1ccc2c(C)c(C3(O)CCCCC3)[nH]c2c1	i	i	38	i	i	i	i
COc1cc(NC(=O)c2ccco2)c(C(=O)OCC(=O)c2c[nH]c3ccccc23)cc1OC	i	i	i	i	i	nt	nt
COC(=O)CNC(=O)c1cn(-c2ccc(C)c(C)c2)c(=O)c2ccccc12	i	i	i	i	i	nt	nt
Nc1nc2ncccn2c1-c1ccc(C(F)(F)F)cc1	i	i	26	i	i	60	63
CC(=O)c1ccc(-c2nc3ccccc3n2C)o1	i	i	67	i	i	57	59
CN(C)c1cccc2c(S(=O)(=O)NC(=O)[C@H]3O[C@@H](n4cnc5c(N)ncnc54)[C@H](O)[C@@H]3O)cccc12	i	i	25	i	i	35	23	K7 EDANS ctr=8.8
O=C(NCC1COc2ccccc2O1)C1CCCN(S(=O)(=O)c2cnc[nH]2)C1 (stereo not given)	i	i	i	i	i	nt	nt
CC1C2CC(CC1(C)C)N(C(=O)Nc1ccc3nccnc3c1)C2 (stereo not given)	i	i	18	i	i	i	i
C=CS(=O)(=O)c1c2cc(OC)ccc2nc2ccc(OC)cc12	i	i	22	i	i	i	i
O=C(N=Nc1c(O)[nH]c2ccccc12)Nc1ccccc1	i	i	i	i	i	nt	nt
COc1cc(C)cc(C(=O)C=Cc2ccccc2)c1O	i	i	14	i	i	i	11
Brc1ccc2nc(-c3c[nH]c4ccccc34)cn2c1	i	i	i	i	i	nt	nt
Cc1cc(-c2ccc(C(C)C)c(S(=O)(=O)N3CCOc4ccccc43)c2)on1	i	i	i	i	i	nt	nt
Nc1ccc(-c2nc3cc(N)ccc3o2)cc1	i	i	55	i	i	65	75
O=C(CSC1=Nc2ccccc2C2CC=NN12)Nc1ccc(F)c(F)c1F (stereo not given)	i	i	i	i	i	nt	nt
CCOC(=O)Nc1ccc2c(COC(=O)CNS(=O)(=O)c3cccc(Br)c3)cc(=O)oc2c1	i	i	15	i	i	30	34
COc1ccc2c(c1)c1ncn(CCN3CCCCC3)c(=O)c1n2C	i	i	17	i	i	i	i
COc1ccc(Nc2nc(N3CCCCC3)nc3ccccc23)c(OC)c1	i	i	i	i	i	nt	nt
Nc1nc2ccc(Cl)cc2cc1C(=O)NC1CC1	i	i	16.2	i	i	i	8.8
COc1ccc2cc(C(=O)C3CCCN(Cc4cccc(C)n4)C3)ccc2c1 (stereo not given)	i	i	45.3	i	i	i	i
